From PubChem BioAssay AID720518 (National Center for Advancing Translational Sciences (NCATS), 2013)
Inconclusive results are not listed. Where a call stands in place of a potency, no number is given. Calls of active or inactive are those of the source. Calls come from the whole dose curve.

Experiment: qHTS for Inhibitors of Cell Surface uPA Generation: Wild-type Protective Antigen (WT-PrAg) Counterscreen for Cherry-picked Compounds

Compound	Potency
Cc1ccnc(NS(=O)(=O)c2ccc(NC(=O)C3C4C=CC(C4)C3C(=O)O)cc2)n1 (stereo not given)	inactive
Cc1ccc(S(=O)(=O)NCC(=O)OC(C)C(=O)NCc2ccc3c(c2)OCO3)cc1 (stereo not given)	inactive
O=C(NCCS(=O)(=O)N1CCC2(CC1)OCCO2)c1ccc(F)cc1	inactive
CCn1c(SC(C)C(=O)NC2CCCC2)nc2cc(S(N)(=O)=O)ccc21 (stereo not given)	inactive
O=C(CSc1nnnn1-c1cccc(F)c1)Nc1nc2ccccc2s1	inactive
COc1ccc2nc(C)cc(Nc3ccccc3O)c2c1	inactive
OCC[C@@H]1C[C@H](O)[C@@H](O)[C@]2(OCCc3ccccc32)O1	inactive
CSCC[C@H](NC(=O)[C@H](Cc1ccccc1)n1c(=O)[nH]c2ccccc2c1=O)C(=O)N1CCC[C@H]1C(=O)O	inactive
CC(=O)c1c(C)n(-c2ccccc2Br)c2ccc(O)cc12	inactive
COC(=O)c1ccc(CN2CCCC(CNC(=O)Cc3ccc(OC)cc3)C2)cc1 (stereo not given)	inactive
Cc1ccc(NC(=O)CCCn2c(=S)[nH]c3ccsc3c2=O)cc1C	inactive
COc1ccc2[nH]cc(S(=O)(=O)c3ccc(C(C)C)cc3)c(=O)c2c1	inactive
S=C(Nc1ccccc1Oc1ccccc1)NC1CCCC1	inactive
COc1ccc(NS(=O)(=O)c2c(C)n(C)c(=O)n(C)c2=O)cc1OC	inactive
C=CCn1c(SCc2ccc(C(=O)NCCO)cc2)nc2ccccc2c1=O	inactive
O=C(c1cc2cc([N+](=O)[O-])ccc2s1)N1CCOCC1	inactive
COc1ccccc1-c1ccc(SCC(=O)NCCc2ccccc2)nn1	inactive
CN(CCO)c1ccc(C(C(=O)c2ccccc2)c2ccc(N(C)CCO)cc2)cc1	inactive
COCCN(C(=O)c1ccccc1OC)c1nnc(C)s1	inactive
COc1cccc(-n2c(SCC(=O)Nc3cc(C)on3)nc3c([nH]c4ccccc43)c2=O)c1	inactive

Compound	Potency
Cc1oc(-c2ccccc2F)nc1CS(=O)CC(=O)NCc1ccc(F)cc1 (stereo not given)	inactive
O=C(c1cc(COc2c(F)cccc2F)on1)N1CCc2ccccc2C1	inactive
CC(=O)c1ccc(OCCCCOc2ccc(C(C)=O)cc2)cc1	inactive
O=C(COC(=O)c1cc([N+](=O)[O-])ccc1NCCO)NCc1cccs1	inactive
CCOc1ccc(CN2CCN(C(=O)Cc3ccccc3)CC2)cc1	inactive
CC(=O)Nc1ccc(OS(=O)(=O)c2c(C)cc(C)cc2C)cc1	inactive
CN(CC(=O)N(C)CC(=O)Nc1c(Cl)cccc1Cl)Cc1ccccc1F	inactive
CC(CCc1ccccc1)NC(=O)c1ccc(NC(=O)c2cccc(Br)c2)cc1 (stereo not given)	inactive
O=C(N/C(=C\c1cccc([N+](=O)[O-])c1)C(=O)N1CCOCC1)c1ccc([N+](=O)[O-])cc1	inactive
Cc1cccc(C(=O)NCC(=O)OCC(=O)NC2CCCCCCC2)c1	inactive
Cc1ccc(S(=O)(=O)N2CCN(C(=O)c3n[nH]c(=O)c4ccccc34)CC2)cc1	inactive
CCOC(=O)C1(CCOc2ccccc2)CCN(Cc2ccc(O)c(OC)c2)CC1	inactive
CCN(CC)C(=O)Cn1cc(/C=C(\C#N)C(=O)NC2CC2)c2ccccc21	inactive
COc1ccc(C(=O)N[C@H](C(=O)NCc2cccs2)C(C)C)cc1	inactive
COc1cc(NC(=O)CSc2nnc3ccc(-c4ccncc4)nn23)cc(OC)c1	inactive
COCCOC(=O)C1=C(C)NC(=O)NC1c1cccc2ccccc12 (stereo not given)	inactive
Cc1cc2[nH]c(=O)c(=O)[nH]c2cc1S(=O)(=O)NC1CCC(C)CC1 (stereo not given)	inactive
CC[C@]1(C(=O)OC)[C@H]2C(=O)N(C)C(=O)[C@H]2[C@H]2CN(C)C(=NC3CCCCC3)N21	inactive
C=CCNC(=S)NCC=C	inactive
CCCCNc1nnc(SCC(=O)c2c(N)n(CCC)c(=O)[nH]c2=O)s1	inactive
